IL1B secr inh: inhibitors of inflammasome signaling (IL-1 beta secretion). THP-1 LPS/ATP IL-1B secretion, AlphaLISA, 16 h; hits give low values. activity change, % at 57.5 µM. hit rate 4.7% among 360,000; in the data active = activity change below about -50%; inconclusive = mostly about -30% to -49%; also: % is scaled to controls: 0 for no effect and ±100 for the full control effect
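THP-1 cells pretreated 1 hr with compounds (up to 57.5 uM final), then stimulated with LPS (250 ng/mL final) plus ATP (1.25 mM final); secreted IL-1B measured by AlphaLISA after 16 hr, decreased signal indicating inhibition.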
MCF10A rerep: DNA re-replication induction in MCF 10a cells. MCF 10A DNA re-replication, Hoechst nuclear intensity, 48 h. Potency, µM (highest dose often 46.1 µM), for inactives: top-dose activity, positive = re-replication, actives largely listed as activators. hit rate 2.9% among 350,000. AID 624296; also: potency is read from the fitted curve at half-maximal effect; % of control where 0% means no effect; nearly all actives have a fitted effect of over 50% in size
ATXN2 expr inh: inhibitors of ATXN2 expression. HEK-293 ATXN2-luciferase reporter, luminescence, 24 h. Potency, µM (highest dose often 57 µM), for the others: at the top dose activity change, negative = inhibition, hits mostly inhibitors. hit rate 0.72% among 360,000; also: potency is read from the fitted curve at half-maximal effect; % is scaled to controls: 0 for no effect and ±100 for the full control effect; nearly all actives have a fitted effect of over 55% in size
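ATXN2-luciferase reporter cells (luciferase flanked by upstream and downstream ATXN2 gene portions) were treated 24 h at 37 °C with compounds at up to 57 uM. SteadyGlo luminescence gave expression; GF-AFC fluorescence gave viability.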
SW480 rerep: induces DNA re-replication in SW480 colon adenocarcinoma cells. SW480 DNA re-replication, Hoechst DNA content imaging, 48 h. Potency, µM (top dose mostly 46.1 µM), for inactives: at the top dose re-replication activation, usual class: activators. AID 624297. hit rate 1.8% among 340,000; also: potency is read from the fitted curve at half-maximal effect; % of control where 0% means no effect; nearly all actives have a fitted effect of over 55% in size
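Readout is total intensity of Hoechst-stained nuclei, excited at 405 nm and collected at 500-530 nm. Compound treatment lasted 48 hr at 37 C in 5% CO2 before staining.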
ATXN viability: reduces viability in counter-screen for ATXN expression inhibitors. S2 cells (HEK-293 line with an ATXN2-luciferase reporter) viability, CellTiter-Fluor protease fluorescence, 24 h. Potency, µM (doses to about 56.7 µM), actives largely listed as cytotoxic. hit rate 0.49% among 400,000. AID 651635; also: potency is read from the fitted curve at half-maximal effect; nearly all actives have a fitted effect of over 40% in size
PINK1 expr mod: PINK1 expression modulation; PINK1 immunofluorescence, high-content cytometry, 24 h; Potency, µM (highest dose often 76.6 µM), for the others: top-dose activation (PINK1 increase), usual class: activators; hit rate 0.2% among 410,000; AID 624263; active = well fitted activation curve with a large enough effect; inconclusive = small, poorly fitted or top-dose-only effect; cell line not stated here; also: potency is read from the fitted curve at half-maximal effect; % of control where 0% means no effect; nearly all actives have a fitted effect of over 65% in size
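PINK1 protein, normally rapidly degraded, was detected by immunofluorescence after 24 hour compound treatment of a stable cell line. Titration data (5 concentrations) came from laser-scanning cytometry, with CCCP-treated wells as controls.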
Numbers without * were called inactive; ! = not confirmed by another sample. Shown are actives, neighbours in structure and some others; about 7.1% of the full set was active somewhere. Unless noted, calls follow the shape of the dose curve; as a rule, active = well fitted curve in the direction sought with a large enough effect; inconclusive = small, poorly fitted or top-dose-only effect, or another doubt; inactive = no such curve, though single readings can be large; an effect the other way counts as inactive or inconclusive.

What do the screens show for `C=CCN1C(=O)/C(=C/c2ccc(Br)s2)C(=O)NC1=S`?
IL1B secr inh: -99*; MCF10A rerep: inconclusive; SW480 rerep: -4%; ATXN viability: inactive; PINK1 expr mod: 1%

Results for CCOC(=O)[C@]12Cc3cc(C)ccc3[C@H]1N(CCC(=O)OC)C(=O)c1ccccc12 ?
IL1B secr inh: -113*; ATXN2 expr inh: -29%; ATXN viability: 18µM*; PINK1 expr mod: -1%

What do the screens show for `O=C(Cc1ccccc1)OCCN1CCCCC1`?
IL1B secr inh: 14; MCF10A rerep: -3%; ATXN2 expr inh: 6%; SW480 rerep: 0%; ATXN viability: inactive; PINK1 expr mod: 1%

Results for CCC(Oc1ccccc1OC)C(=O)Nc1ccc2c(c1)OCCO2 (stereo not given) ?
IL1B secr inh: 5; MCF10A rerep: 0%; ATXN2 expr inh: -17%; SW480 rerep: -2%; ATXN viability: inconclusive; PINK1 expr mod: 0%

Results for O=c1[nH]c2ccccc2n1C1CCNCC1 ?
ATXN2 expr inh: 2%; ATXN viability: inactive

How did Cc1ccc2c(Cl)cc(Cl)c(O)c2n1 do in these assays?
IL1B secr inh: -94*; MCF10A rerep: 21µM*; ATXN2 expr inh: 7.1µM*!; SW480 rerep: 10µM*; ATXN viability: inconclusive; PINK1 expr mod: 4%

How did CCCCOP(=O)(OCCCC)C(Nc1ccc(C(=O)OCC)cc1)c1ccncc1 (stereo not given) do in these assays?
IL1B secr inh: -65*; MCF10A rerep: inconclusive; ATXN2 expr inh: -17%; SW480 rerep: 13%; ATXN viability: inactive; PINK1 expr mod: 4%

How did CCCCCN1C(=O)c2cc(OC)ccc2[C@@]2(C(=O)OCC)Cc3cc(OC)ccc3[C@@H]12 do in these assays?
IL1B secr inh: -69*; ATXN2 expr inh: inconclusive; PINK1 expr mod: -1%

Results for C[C@]12CC[C@H]3C(CCC4(O)CC(O)CC[C@]34C=O)C1=CC[C@H]2c1ccc(=O)oc1 (stereo not given in full) ?
IL1B secr inh: inconclusive; MCF10A rerep: 20%; SW480 rerep: inconclusive; ATXN viability: inconclusive; PINK1 expr mod: -1%

What do the screens show for `CCNC(=O)[C@H]1O[C@@H](n2cnc3c(N)ncnc32)[C@H](O)[C@@H]1O`?
IL1B secr inh: 19; MCF10A rerep: -40%; ATXN2 expr inh: 9%; SW480 rerep: -34%; ATXN viability: inactive; PINK1 expr mod: 0%

Results for CCON=O ?
MCF10A rerep: 0%; SW480 rerep: 0.94µM*

Results for CSc1ccc(C(=O)C2CCCN(Cc3cccnc3)C2)cc1 (stereo not given) ?
IL1B secr inh: -12; MCF10A rerep: 3%; ATXN2 expr inh: -32%; SW480 rerep: -53%; ATXN viability: inactive; PINK1 expr mod: 0%

What do the screens show for `COC(=O)C[C@](O)(CCCC(C)(C)O)C(=O)O[C@@H]1C(OC)=C[C@]23CCCN2CCc2cc4c(cc2[C@H]13)OCO4`?
MCF10A rerep: inconclusive; ATXN2 expr inh: 63%; SW480 rerep: 26%

Results for CN1C(=O)C(=Cc2ccc(OCCN(C)c3ccccn3)cc2)C(=O)N(C)C1=O ?
IL1B secr inh: 11; MCF10A rerep: 0.41µM*; ATXN2 expr inh: 1%; SW480 rerep: -23%; ATXN viability: inactive; PINK1 expr mod: 3%

How did O=c1[nH]c(=O)n(-c2ccc(Br)cc2)c(O)c1C=NC(CO)(CO)CO do in these assays?
IL1B secr inh: 27; MCF10A rerep: -1%; ATXN2 expr inh: 14%; SW480 rerep: 4%; ATXN viability: inconclusive; PINK1 expr mod: -1%

Assay outcomes as filed in PubChem.
